The results in this text go back to PubChem BioAssay AID2763 (National Center for Advancing Translational Sciences (NCATS), 2010).

Records with an inconclusive call do not appear. Entries that show only a call come without a potency. Calls of active or inactive are those of the source. Calls follow the shape of the dose curve; as a rule, active = well fitted inhibition curve with a large enough effect; inconclusive = small, poorly fitted or top-dose-only effect, or effect the other way; inactive = no such curve, though single readings can be large or run the other way.

The test is described as follows: Concentration response confirmation VP16 counterscreen for inhibitors of ROR gamma transcriptional activity. Also: nearly all actives have a fitted effect of over 70% in size. The essentials: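 Luciferase counterscreen: UAS-driven Photinus reporter in S2 cells expressing copper-inducible Gal4-VP16 fusion, 600 cells/well. Induced with copper sulfate (700 uM final) 1 hr after compound, incubated 20 hr at ambient temperature before luminescence detection.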
(Counterscreens check selectivity or assay interference.)
Potency is read from the fitted curve at half-maximal effect.

In the case of `COC(=O)c1ccc2nc(Nc3nc4ccc(F)cc4s3)sc2c1`, the Potency is 5.6 µM (active). Take `COc1ccc(-c2nnc(-c3ccc(N(C)C)cc3)o2)cc1`: the Potency entry is “inactive”.

For the molecule `CCOc1cccc(-c2cc(-c3n[nH]c(=S)n3CC)c3ccccc3n2)c1`, the Potency entry was “inactive”.

`COc1ccc(C(=O)Nc2ccc(NC(=O)c3cccs3)cn2)cc1`: the Potency result was “inactive”. Take `O=C(COc1ccccc1Cl)NCCCN1CCOCC1`: the Potency result was “inactive”. Regarding `Cc1nn(-c2ccccc2)c(C)c1C(=O)Nc1nnc(-c2ccco2)o1`, the Potency is 1.25 µM (active).

Turning to `CN(C)S(=O)(=O)c1ccc(NC(=O)/C=C/c2ccccc2Cl)cc1`, the Potency entry was “inactive”. Regarding `Cc1cc(C)c2[nH]c(C(=O)Nc3ccc4c(c3)OCO4)cc2c1`, the Potency entry was “inactive”. `Cc1ccc(-c2noc(CCC(=O)N(C)c3ccccc3C)n2)cc1`: the Potency result is “inactive”. As to `Cc1ccc(NC(=O)CCN2CCN(C)CC2)cc1`, the Potency entry was “inactive”. For `CCN1CCN(CCC(=O)Nc2ccccc2)CC1`, the Potency entry is “inactive”.

Take `CCOC(=O)Cc1nnc(Nc2ccc(C(=O)NC)cc2)c2ccccc12`: the Potency entry was “inactive”. With `COc1ccc(-c2c[n+]3c(n2-c2ccc(C)cc2)CCCCC3)cc1`, the Potency was 3.53 µM (active). Consider `O=C1NC2=C(C(=O)CCC2)C(c2ccccc2)N1` (stereo not given), for which the Potency result was “inactive”.

In the case of `C=CCNc1nc(Nc2ccc([N+](=O)[O-])cc2)nc(N2CCCC2)n1`, the Potency is 19.9 µM (active).

For the molecule `CCOC(=O)c1oc2cccc(OCC(O)CNC(C)C)c2c1C` (stereo not given), the Potency entry was “inactive”. For the molecule `COc1ccc(C(=O)/C=C/c2ccc(OC)cc2OC)c(O)c1`, the Potency entry was “inactive”. For `S=c1[nH]nc(-c2ccc(Cl)cc2Cl)n1-c1ccc2c(c1)OCCO2`, the Potency result was “inactive”. For the molecule `COc1ccc(/C=C/C(=O)NC(=S)NCC2CCCO2)cc1` (stereo not given), the Potency is 14.1 µM (active).

Take `COc1ccc(C(=O)Nc2scc(-c3ccc(Cl)cc3Cl)c2C(N)=O)cc1`: the Potency result was “inactive”. Regarding `COc1ccc2oc(=O)c(C(=O)Nc3ccccc3C)cc2c1`, the Potency was 7.91 µM (active).

Consider `COc1cccc(/C=C2\SC(=S)N(CCCC(=O)N3CCCC3)C2=O)c1`, for which the Potency result is “inactive”. The same measure for `COc1cc(CNS(=O)(=O)c2ccc3c(c2)CC(C)N3C(=O)C2CCC2)cc(OC)c1OC` (stereo not given): 9.96 µM (active); for `Cc1ccc2nc(-c3ccc(NC(=O)COC(=O)c4ccc([N+](=O)[O-])o4)cc3)sc2c1`: 3.53 µM (active); for `COc1ccc(-c2nc(CS(=O)(=O)CC(=O)NCCc3ccc(C)cc3)c(C)o2)cc1`: “inactive”. Consider `S=c1[nH]c(-c2ccc(Br)cc2)cn1CCc1ccccc1`, for which the Potency is 14.1 µM (active).

As to `CCN1CCCc2cc(CN(CCN3CCOCC3)C(=S)Nc3ccccc3C)ccc21`, the Potency was 15.8 µM (active). The result for `CC(=O)c1cccc(N(CC(=O)Nc2ccccc2C(=O)N2CCCC2)S(C)(=O)=O)c1` reads “inactive”; that for `COC(=O)Cn1c(CN2CCN(c3ccc(F)cc3)CC2)nc2c1c(=O)n(C)c(=O)n2C`, 3.15 µM (active).

`COc1ccc2nc(NC(=O)c3sc4nc(C)cc(C)c4c3N)sc2c1`: the Potency is 0.0791 µM (active).

For the molecule `Cc1cc(C)nc(-n2nc(C)cc2NC(=O)CNC(C)c2ccccc2)n1` (stereo not given), the Potency is 19.9 µM (active).

Regarding `Cc1cc(Br)c2nc3c(c(C(=O)O)c2c1)CCCCC3`, the Potency result is “inactive”. In the case of `Cc1ccc(-c2n[nH]c(=S)n2/N=C/C=C\c2ccccc2[N+](=O)[O-])cc1`, the Potency entry is “inactive”.

On to `Cc1ccc(S(=O)(=O)NCc2ccncc2)c(C)c1C`, for which the Potency is 3.97 µM (active). For `CCOC(=O)[C@@H]1[C@H]2COc3cc(OC)ccc3[C@@H]2N2C(=O)N(c3ccc(C)cc3)C(=O)[C@@]12C`, the Potency entry was “inactive”.
